Molecules are shown by their SMILES. The panel holds about 83,000 compounds, 20% with a hit somewhere; the sample as a whole holds those more often.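 Negative percent growth values reflect cell death: -40 means 40% of the cells present at the start died, and -100 means all died.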 Values without a mark were called inactive. The source made the active and inactive calls. How the source made its calls: active means growth percent below 10; inactive means the rest.

Common to all, as to test: NCI-60 one-dose screen, 48 h (100 = growth as untreated, 0 = no growth, -100 = all killed)
What all share (settings): 10 µM unless noted

The test system of experiment [1] is HCT-15 colon.
Experiment [2] concerns HT29 colon.
The test system of experiment [3] is SNB-19 CNS.
Experiment [4] relates to U251 CNS.
In experiment [5] the test system is PC-3 prostate.
In experiment [6] the test system is SK-MEL-5 melanoma.
Experiment [7] deals with UACC-62 melanoma.
In experiment [8] the test system is LOX IMVI melanoma.
In experiment [9] the test system is SK-MEL-28 melanoma.

Consider `C[C@@]1(CCC#N)[C@H]2CC[C@@H]3[C@H]4[C@H](C(=O)/C=C/c5cccnc5)CC[C@]4(C#N)CC[C@@]3(C)[C@]2(C)CC[C@H]1C(=O)/C=C/c1cccnc1`, for which the growth is 31.5% in experiment [1]; 24.1% in experiment [2]; 86.9% in [3]; 64.1% in experiment [4]; 65% in experiment [5]; 77.3% in experiment [6]. Further, the growth in experiment [7] was 52.4%; in [8], 17.5%; in experiment [9], 97.3%.
For `O=c1[nH]c2ccccc2n1C1CCN(CCOc2ccccc2)CC1`, the growth in experiment [1] was 85.1%; in [2] it was 99.4%; in experiment [3] it was 93.3%; in [4] it was 88.9%; in experiment [5] it was 58.9%; in [6] it was 95.6%. Besides, the growth is 95.2% in experiment [8] and 102% in experiment [9].
On to `COc1ccc(C(=O)Nn2c(NCC(=O)N3c4ccccc4Sc4ccccc43)nnc2-c2ccc(O)cc2)cc1`, for which the growth in experiment [1] is 96.9%; in experiment [2], 98.2%; in experiment [3] it was 111%; in experiment [4] it was 97%; in experiment [5], 97.6%; in [6] it was 104%. Moreover, the growth in experiment [7] is 104%; in experiment [8], 98.4%; in experiment [9] it was 119%.
Regarding `O=C(/C=C/c1c(Cl)nc2sccn12)c1nccs1`, the growth in [1] is 99.3%; in experiment [2], 97.5%; in experiment [3], 102%; in experiment [4], 91.6%; in experiment [5], 91.1%; in experiment [6], 95.6%. The growth in experiment [7] is 89.7%; in [8], 89.1%; in [9], 104%.
On to `COc1cccc(-c2nn(-c3ccccc3)cc2-c2ccnc(NCCNC(=O)Nc3ccc(Cl)c(Cl)c3)c2)c1`, for which the growth in experiment [1] is 7.83% (active); in [2], -20.5% (active); in [3], 28.9%; in experiment [4] it was -11.6% (active); in experiment [5], 4.19% (active); in [6] it was 3.01% (active). The growth was -14.2% (active) in [7], -68.8% (active) in experiment [8] and 16.1% in [9].
Consider `CCCCCCCCCOc1c(OC)cc(C2CC(=O)Nc3c2c(C)nn3-c2nc3ccccc3[nH]2)cc1OC` (stereo unspecified), for which the growth was -30.8% (active) in experiment [1]; -37.9% (active) in experiment [2]; -4% (active) in experiment [3]; -51.6% (active) in [4]; -3.05% (active) in experiment [5]; -99.4% (active) in experiment [6]. Also, the values for the growth in experiment [7], in [8] and in [9] were -62.4% (active), -95.8% (active) and -47.4% (active), respectively.
`Oc1c(CN2CCCC2)cc(COCc2ccc(Br)cc2)c2cccnc12`: the growth is -39.6% (active) in experiment [1]; 55% in [2]; 23.2% in experiment [3]; -7.1% (active) in [4]; 14.4% in experiment [5]; -15.1% (active) in experiment [6]. The growth is -22.4% (active) in [7], -14.1% (active) in experiment [8] and 24.2% in experiment [9].
Take `COc1ccc(-c2c(N)n[nH]c2-c2ccc(Cl)cc2O)cc1OC`: the growth in experiment [1] is 88.5%; in experiment [2], 111%; in experiment [3] it was 97.7%; in experiment [4] it was 95.6%; in [5], 86.3%; in experiment [6], 93.7%. Besides, the growth in experiment [7] is 76.3%; in [8], 89.5%; in experiment [9], 106%.
With `N=C1C(c2nc(-c3ccc(Br)cc3)cs2)=C(O)CN1CC1CCCO1` (stereo unspecified), the growth in experiment [1] is 89.5%; in experiment [2], 97.5%; in experiment [3], 87.4%; in experiment [4] it was 74.9%; in experiment [5], 7.86% (active); in [6], 102%. In addition, the growth in experiment [7] was 105%; in experiment [9], 107%.
With `Cc1ccc(-c2cc(-c3cccnc3)[nH]c(=O)c2C#N)cc1`, the growth in experiment [1] was 103%; in experiment [2], 107%; in experiment [3], 97%; in experiment [4], 101%; in experiment [5] it was 110%; in experiment [6], 105%. In addition, the growth in experiment [7] is 96.9%; in [8], 96.9%; in [9], 109%.
For `Cc1ccc(S(=O)(=O)n2cc(CNc3ccc(N4CCOCC4=O)cc3)c3ccccc32)cc1`, the growth is 74.7% in [1]; 89.1% in experiment [2]; 97.7% in [3]; 95.1% in [4]; 89.6% in [5]; 93% in [6]. For the same compound, the values for the growth in experiment [7], in experiment [8] and in [9] were 78.2%, 87.2% and 101%, respectively.
On to `O=C(Nc1ccc(Nc2ccncc2)cc1)c1ccc(C(=O)Nc2ccc(Nc3ccncc3)cc2)cc1`, for which the growth was 79.7% in experiment [1]; 32.9% in experiment [2]; 77.4% in experiment [3]; 64.2% in experiment [4]; 60.4% in [5]; 34.4% in experiment [6]. The values for the growth in experiment [7], in experiment [8] and in [9] were 38.3%, 65.5% and 43.4%, respectively.

These data come from PubChem BioAssay (NCI).
